The values that follow come from PubChem BioAssay (Tox21).

Activity calls are given as the source filed them. Calls come from the whole dose curve; as a rule, active = well fitted activation curve with a large enough effect in the repeat runs; inconclusive = weak or mixed curves; inactive = flat fitted curve, though single readings scatter.

This assay is described as follows: A CellTox Green Cytotoxicity Assay to monitor cytotoxicity in HepG2 cells - 0 hour (AID 1224882). Note: nearly all actives have a fitted effect of over 35% in size. Particulars: CellTox Green fluorescence; series mostly up to 76.8 µM. Summed up:
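Continuous culture of HepG2 cells with a membrane-impermeant DNA dye; rising fluorescence marks dead cells. Compound exposure lasted up to 40 h at 37 C, with reads every 8 h from 0 h.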
Consider `CNC(=O)Oc1ccccc1C1OCCO1`, for which the result was inactive.
For `N#CC(Cl)(Cl)Cl` the value was “inactive”; for `Nc1cc2c3c(c1)C(c1ccccc1)=N[C@@H](NC(=O)c1cccnc1)C(=O)N3CC2`, “inactive”; for `C#CCN1C(=O)COc2cc(F)c(N3C(=O)C4=C(CCCC4)C3=O)cc21`, “inactive”.
Take `CCCCOC(=O)[C@@H](C)Oc1ccc(Oc2ccc(C#N)cc2F)cc1`: the call was inactive.
With `CCOC(=O)C1(c2ccccc2)CCN(CCc2ccc(N)cc2)CC1`, the call was inactive.
For `ClCC(Cl)(Cl)Cl` the value was “inactive”.
For `CC(Oc1ccc(Oc2ncc(C(F)(F)F)cc2Cl)cc1)C(=O)O` (centres undefined), the call was inactive.
With `Cc1ncsc1CCCl`, the compound was classed as inactive.
`CCN(Cc1ccc(Cl)nc1)/C(=C/[N+](=O)[O-])NC`: the outcome was inactive.
Take `C[C@]12CC[C@H]3[C@@H](CC=C4C[C@@H](O)CC[C@@]43C)[C@@H]1CC[C@@H]2O`: the call was inactive.
For the compound `NC1=NC(=O)C(c2ccccc2)O1` (centres undefined), the outcome was inactive.
With `Cc1cccc(C#N)c1`, the compound was classed as inactive.
On to `Clc1ccccc1N1CCNCC1`, for which the compound was classed as inactive.
As to `COP(=S)(OC)Oc1c(Cl)cc(C)cc1Cl`, the result was inactive.
The entry for `CN1CCC(N(Cc2ccccc2)c2ccccc2)CC1` is “inactive”; for `CC(C)CC#N` it is “inactive”.
For `CN1C[C@@H](NS(=O)(=O)N(C)C)C[C@@H]2c3cccc4c3c(cn4C)C[C@H]21` the value was “inactive”.
On to `CCN(CC)C(C)C(=O)c1ccccc1` (centres undefined), for which the outcome was inactive.
On to `CNC(=O)Oc1cccc(C(C)C)c1`, for which the compound was classed as inactive.
The entry for `CC(=O)CCc1ccc2c(c1)OCO2` is “inactive”; for `O=NN1CCN(N=O)CC1` it is “inactive”.
With `C=C(C)[C@@H]1CC=C(C=O)CC1`, the compound was classed as inactive.
For `CNC(=O)Oc1c(C(C)(C)C)cc(C)cc1C(C)(C)C`, the compound was classed as inactive.
